# PubChem BioAssay (EPA / NIEHS)
# Records with an inconclusive call do not appear. Activity calls are given as the source filed them. The calls were made as follows, unless noted: active = hit-call score of the fitted dose curve at least 0.9, where 1 is the maximum; inconclusive = response in the unintended direction; inactive = score below 0.9.
# Tests used:
# [1] = read-out: sulfotransferase (SULT2A), SULT2A1 (gene 6822); experiment: CLD_SULT2A_6hr: CellzDirect (CLD) Gene Expression Assay for sulfotransferase (SULT2A) at 6 hours (AID 2283669);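 also: hits raise transcript level above the DMSO vehicle baseline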
# Method in brief: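 Primary human hepatocytes from two donor preparations were dosed daily with chemicals or 0.2% DMSO and harvested at 6 h. Transcript induction read by qNPA chemiluminescence, fitted for gain of signal relative to DMSO; morphology-based cytotoxicity annotated.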
# [2] = read-out: Cytochrome P450 (CYP24A1_1), CYP24A1 (gene 1591); experiment: LTEA_HepaRG_CYP24A1_1: Life Technologies and Expression Analysis (LTEA) Assay for Cytochrome P450 (CYP24A1_1) using HepaRG (AID 2283671; active = hit-call score of the fitted dose curve at least 0.9, where 1 is the maximum; inactive = score below 0.9); conditions: mRNA level, 48 h; actives raise or lower the signal
# Method in brief: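 In this test, gene induction or suppression of CYP24A1 in human HepaRG liver cells is measured by qRT-PCR after 48 h chemical treatment (eight concentrations, maximum 100 uM). Values are fitted bidirectionally relative to DMSO.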
# [3] = read-out: glucuronosyltransferase (UGT1A1), UGT1A1 (gene 54658); experiment: CLD_UGT1A1_6hr: CellzDirect (CLD) Gene Expression Assay for glucuronosyltransferase (UGT1A1) at 6 hours (AID 2283672)
# Method in brief: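 Primary human hepatocytes from two donor preparations, dosed with fresh solutions in 0.2% DMSO, harvested at 6 h. UGT1A1 mRNA measured by qNPA chemiluminescence; induction fitted upward versus DMSO.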
# [4] = read-out: xenobiotic metabolism (CYP1A1), CYP1A1 (gene 1543); experiment: CLD_CYP1A1_24hr: CellzDirect (CLD) Gene Expression Assay for xenobiotic metabolism (CYP1A1) at 24 hours (AID 2283673);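 also: CYP1A1 mRNA level by quantitative nuclease protection with chemiluminescence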
# Method in brief: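 Primary human hepatocytes dosed daily with fresh solutions in 0.2% DMSO vehicle. mRNA measured at 24 h by quantitative nuclease protection assay with chemiluminescence; gain-of-signal fit versus DMSO, with morphology-based cytotoxicity flags.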
# [5] = CCTE_Padilla_ZF_144hpf_TERATOSCORE: (Legacy) CCTE's 144 Hour Post-fertilization zebrafish Assay Teratoscore, Padilla Lab (AID 2283679; active = hit-call score of the fitted dose curve at least 0.9, where 1 is the maximum; inactive = score below 0.9;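 as to AC50: zebrafish embryos with chorions exposed by immersion from 6-8 hpf to 5 dpf with daily renewal; teratogenicity score from eye scoring of death hatching and malformations at 144 hpf; higher score means more developmental defects relative to DMSO baseline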)
# Method in brief: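 Larvae scored by eye at 144 hpf for death, hatching and malformations after a day in clean Hanks'. Before that, daily-renewed exposure at 80 uM (0.4% DMSO, 26C) from roughly 6-8 hpf through 5 dpf, 4 embryos per chemical.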
# [6] = read-out: ABC Transporter (ABCB11), ABCB11 (gene 8647); experiment: CLD_ABCB11_6hr: CellzDirect (CLD) Gene Expression Assay for ABC Transporter (ABCB11) at 6 hours (AID 2283675);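 also: hits raise ABCB11 mRNA level so AC50 marks induction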
# Method in brief: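 Human primary hepatocytes (two donor preparations) given fresh chemical daily at multiple concentrations, vehicle 0.2% DMSO. ABCB11 mRNA induction measured 6 h after dosing by qNPA chemiluminescence versus DMSO; cytotoxicity annotated from morphology.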
# [7] = read-out: Cytochrome P450 2C19 (Homo sapiens) (UniProt P33261); experiment: CLD_CYP2C19_6hr: CellzDirect (CLD) Gene Expression Assay for xenobiotic metabolism (CYP2C19) at 6 hours (AID 2283678)
# Method in brief: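 Primary human hepatocytes from two donor preparations were dosed daily, with 0.2% DMSO as vehicle, and harvested 6 h after dosing. CYP2C19 mRNA induction was measured by qNPA chemiluminescence and fitted as gain of signal against DMSO.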
# [8] = read-out: Glyceraldehyde-3-phosphate dehydrogenase (Homo sapiens) (UniProt P04406); experiment: CLD_GAPDH_6hr: CellzDirect (CLD) Gene Expression Assay for Baseline Control (Glyceraldehyde 3-phosphate dehydrogenase) at 6 hours (AID 2283681);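 also: active means increased signal relative to DMSO vehicle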
# Method in brief: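 Primary human hepatocytes from two donor preparations, dosed at multiple concentrations with 0.2% DMSO vehicle; GAPDH mRNA measured 6 h after dosing by chemiluminescent quantitative nuclease protection assay (qNPA) on denatured lysates. Serves as background control; cytotoxicity annotated by morphology.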
# [9] = read-out: ABC Transporter (ABCB11), ABCB11 (gene 8647); experiment: CLD_ABCB11_24hr: CellzDirect (CLD) Gene Expression Assay for ABC Transporter (ABCB11) at 24 hours (AID 2283674; active = hit-call score of the fitted dose curve at least 0.9, where 1 is the maximum; inactive = score below 0.9)
# Method in brief: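 Primary human hepatocytes were dosed daily for two days, with 0.2% DMSO vehicle. ABCB11 mRNA induction was measured at 24 hours by quantitative nuclease protection assay with chemiluminescence. Gain of signal was fitted relative to DMSO.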
# [10] = read-out: HMG-CoA synthase (HMGCS2), HMGCS2 (gene 3158); experiment: CLD_HMGCS2_6hr: CellzDirect (CLD) Gene Expression Assay for HMG-CoA synthase (HMGCS2) at 6 hours (AID 2283682);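 also: actives raise HMGCS2 transcript above the 0.2% DMSO vehicle baseline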
# Method in brief: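 Primary human hepatocytes dosed daily with fresh chemical, 0.2% DMSO vehicle; HMGCS2 mRNA measured at 6 h by qNPA chemiluminescence. Gain of signal fitted against DMSO; cytotoxicity flagged from phase-contrast morphology.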
# Chain of Glyceraldehyde-3-phosphate dehydrogenase (Homo sapiens) (P04406 whole entry, looked up): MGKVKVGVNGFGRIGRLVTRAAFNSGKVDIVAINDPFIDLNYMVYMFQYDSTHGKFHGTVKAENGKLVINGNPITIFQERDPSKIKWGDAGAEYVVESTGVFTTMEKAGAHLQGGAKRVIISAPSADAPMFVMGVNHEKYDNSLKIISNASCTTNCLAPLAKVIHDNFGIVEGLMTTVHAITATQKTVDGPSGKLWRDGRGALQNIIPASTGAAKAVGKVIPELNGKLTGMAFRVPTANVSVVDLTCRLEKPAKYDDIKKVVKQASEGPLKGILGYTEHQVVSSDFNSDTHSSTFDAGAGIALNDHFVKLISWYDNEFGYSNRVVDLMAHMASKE
# Chain of Cytochrome P450 2C19 (Homo sapiens) (P33261 whole entry, looked up): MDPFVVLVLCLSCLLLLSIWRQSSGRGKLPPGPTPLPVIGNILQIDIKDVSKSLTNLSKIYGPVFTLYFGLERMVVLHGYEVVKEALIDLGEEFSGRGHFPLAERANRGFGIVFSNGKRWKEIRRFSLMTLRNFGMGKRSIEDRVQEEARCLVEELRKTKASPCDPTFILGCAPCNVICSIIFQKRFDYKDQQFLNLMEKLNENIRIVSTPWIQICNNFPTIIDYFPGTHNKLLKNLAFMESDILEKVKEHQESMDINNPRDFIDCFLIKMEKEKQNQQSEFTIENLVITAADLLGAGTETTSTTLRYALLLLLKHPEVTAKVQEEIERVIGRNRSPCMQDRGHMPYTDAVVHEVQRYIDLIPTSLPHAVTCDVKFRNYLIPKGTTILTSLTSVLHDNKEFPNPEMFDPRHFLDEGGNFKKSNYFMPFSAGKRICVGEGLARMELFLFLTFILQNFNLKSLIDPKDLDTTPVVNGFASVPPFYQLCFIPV
compound,measurement,setting,value
CCCCOCCOCCOCc1cc2c(cc1CCC)OCO2,outcome,[1],inactive
same,outcome,[2],inactive
same,outcome,[3],inactive
same,AC50,[4],2.56 µM (active)
same,AC50,[5],15.3 µM (active)
CCCCCOC(=O)COc1cc(N2C(=O)C3=C(CCCC3)C2=O)c(F)cc1Cl,outcome,[1],inactive
same,outcome,[3],inactive
same,outcome,[4],inactive
same,outcome,[6],inactive
same,outcome,[7],inactive
same,AC50,[5],3.14 µM (active)
same,outcome,[8],inactive
COC(=O)c1ccccc1C(=O)O,outcome,[1],inactive
same,outcome,[2],inactive
same,outcome,[3],inactive
same,AC50,[4],0.117 µM (active)
same,outcome,[9],inactive
same,outcome,[6],inactive
same,outcome,[7],inactive
same,outcome,[5],inactive
same,outcome,[8],inactive
same,outcome,[10],inactive
CCCCOC(=O)[C@@H](C)Oc1ccc(Oc2ccc(C(F)(F)F)cn2)cc1,outcome,[1],inactive
same,outcome,[3],inactive
same,AC50,[4],20 µM (active)
same,outcome,[6],inactive
same,outcome,[7],inactive
same,AC50,[5],5.45 µM (active)
same,outcome,[10],inactive
COc1c(Cl)ccc(Cl)c1C(=O)O,outcome,[1],inactive
same,outcome,[3],inactive
same,outcome,[4],inactive
same,outcome,[6],inactive
same,outcome,[7],inactive
same,outcome,[5],inactive
same,outcome,[8],inactive
same,outcome,[10],inactive
CCOC(=O)[C@H](C)Oc1ccc(Oc2nc3ccc(Cl)cc3o2)cc1,outcome,[1],inactive
same,outcome,[3],inactive
same,outcome,[4],inactive
same,outcome,[9],inactive
same,outcome,[6],inactive
same,outcome,[8],inactive
CC(C)(C)[C@@H](O)[C@@H](Cc1ccc(Cl)cc1)n1cncn1,outcome,[1],inactive
same,outcome,[3],inactive
same,AC50,[4],12.1 µM (active)
same,AC50,[5],46.7 µM (active)
same,outcome,[8],inactive
same,AC50,[10],1.9 µM (active)
CC1(C)C(C=C(Cl)Cl)C1C(=O)OCc1cccc(Oc2ccccc2)c1 (stereo unspecified),outcome,[1],inactive
same,outcome,[3],inactive
same,outcome,[4],inactive
same,outcome,[6],inactive
same,outcome,[7],inactive
same,AC50,[5],3.31 µM (active)
same,outcome,[8],inactive
same,outcome,[10],inactive
COC(=O)c1c(Cl)nn(C)c1S(=O)(=O)NC(=O)Nc1nc(OC)cc(OC)n1,outcome,[1],inactive
same,outcome,[3],inactive
same,outcome,[4],inactive
same,AC50,[5],58.9 µM (active)
same,outcome,[8],inactive
same,outcome,[10],inactive
COC(=O)c1cccc(C)c1S(=O)(=O)NC(=O)Nc1nc(OCC(F)(F)F)nc(N(C)C)n1,outcome,[1],inactive
same,outcome,[3],inactive
same,AC50,[4],5.36 µM (active)
same,outcome,[6],inactive
same,outcome,[7],inactive
same,outcome,[5],inactive
C=CCOC(Cn1ccnc1)c1ccc(Cl)cc1Cl (stereo unspecified),outcome,[1],inactive
same,outcome,[3],inactive
same,AC50,[4],1.07 µM (active)
same,AC50,[5],2.91 µM (active)
same,outcome,[8],inactive
same,outcome,[10],inactive
S=C([S-])NCCNC(=S)[S-].[Mn+2],AC50,[1],3.97 µM (active)
same,outcome,[2],inactive
same,outcome,[4],inactive
same,outcome,[6],inactive
same,AC50,[5],1.04 µM (active)
same,outcome,[8],inactive
same,outcome,[10],inactive
CCN(Cc1c(F)cccc1Cl)c1c([N+](=O)[O-])cc(C(F)(F)F)cc1[N+](=O)[O-],outcome,[1],inactive
same,outcome,[3],inactive
same,AC50,[4],0.786 µM (active)
same,outcome,[6],inactive
same,AC50,[5],0.00783 µM (active)
COc1nc(C)nc(NC(=O)NS(=O)(=O)c2ccccc2OCCCl)n1,outcome,[1],inactive
same,outcome,[3],inactive
same,outcome,[4],inactive
same,outcome,[6],inactive
same,outcome,[7],inactive
same,outcome,[5],inactive
same,outcome,[8],inactive
CCOC(=O)C(C)Oc1ccc(Oc2nc3ccc(Cl)cc3o2)cc1 (stereo unspecified),outcome,[1],inactive
same,outcome,[3],inactive
same,outcome,[4],inactive
same,outcome,[6],inactive
same,AC50,[5],2.06 µM (active)
same,outcome,[8],inactive
same,outcome,[10],inactive
